Reference: PubChem BioAssay (Tox21)
Results filed as inconclusive are left out. Active and inactive are the calls of the source. Unless noted, the call rests on the fitted dose curve; in most records, active means well fitted curve in the direction sought with a large enough effect in the repeat runs; inconclusive means weak or mixed curves; inactive means no such curve, though single readings can be large; an effect the other way counts as inactive or inconclusive.

How the values were obtained:
[1] = qHTS assay to identify small molecule antagonists of the retinoid acid receptor (RAR) signaling pathway - cell viability counter screen (AID 1159551); further: nearly all actives have a fitted effect of over 35% in size
Summary of the method: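 C3RL4 cells were seeded overnight at 37 C, then treated with compounds plus 1 uM (final) retinol for 6 h at 37 C. Viability was read as ATP by CellTiter-Glo luminescence after 30 min at room temperature.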

[2] = qHTS assay to identify small molecule antagonists of the retinoic acid receptor (RAR) signaling pathway (AID 1159552; further: nearly all actives have a fitted effect of over 50% in size)
Summary of the method: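 RARE-luc C3RL4 cells; cpds + 1 uM (final) retinol, 6 hr, 37 C/5% CO2; luciferase reagent, 30 min RT, luminescence readout. Inhibitors of retinol-driven signal scored.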

[3] = qHTS assay to identify small molecule agonists of the retinoic acid receptor (RAR) signaling pathway (AID 1159553)
Summary of the method: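 C3RL4 cells carrying a RARE luciferase reporter were plated overnight at 37 C, then exposed to compounds in DMSO for 6 hr at 37 C and 5% CO2. Luminescence was read 30 min after luciferase reagent addition at room temperature.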

[4] = qHTS assay to identify small molecule antagonists of the estrogen related receptor (ERR) signaling pathway from Tox21 library - cell viability counter screen (AID 1224834); further: nearly all actives have a fitted effect of over 30% in size
Summary of the method: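 ERR reporter cells were plated 6 h before compound addition, then exposed to test compounds in DMSO for 17.5 h at 37 C. Viability was read as CellTiter-Fluor fluorescence after a 30-minute incubation at 37 C.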

[5] = molecular target: Luciferin 4-monooxygenase (Photinus pyralis) (UniProt P08659); assay: qHTS assay to identify small molecule inhibitors of firefly luciferase (AID 1224835); further: nearly all actives have a fitted effect of over 25% in size
Summary of the method: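 Quantitative HTS format; KM concentrations of both substrates. Purified P. pyralis FLuc activity quantified from luminescence images.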

[6] = qHTS assay to identify small molecule agonists of the constitutive androstane receptor (CAR) signaling pathway - cell viability counter screen (AID 1224836); further: nearly all actives have a fitted effect of over 45% in size
Summary of the method: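 HepG2 cells stably carrying hCAR and a CYP2B6-2.2kb reporter were plated 4 h, then given compounds at 15 concentrations plus PK11195 (final 0.75 uM). After 23 h at 37 C, viability was read by CellTiter-Fluor fluorescence.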

[7] = molecular target: Nuclear receptor subfamily 1 group I member 3 (Homo sapiens) (UniProt Q14994); assay: qHTS assay to identify small molecule agonists of the constitutive androstane receptor (CAR) signaling pathway (AID 1224839);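 further: HepG2 cells stably carrying human CAR and a CYP2B6 luciferase reporter; nearly all actives have a fitted effect of over 15% in size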
Summary of the method: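 HepG2 cells stably expressing hCAR and a CYP2B6-2.2kb luciferase reporter were treated with compounds at 15 concentrations plus 0.75 uM PK11195 (final) for 24 h at 37 C; luminescence was read after ONE-Glo addition.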

[8] = qHTS assay to identify small molecule antagonists of the estrogen related receptor signaling pathway with the pleiotropic PPARgamma coactivator (PGC) from Tox21 10K library - cell viability counter screen (AID 1224840; active means well fitted cell-killing curve with a large enough effect in the repeat runs, not every such curve was filed as active; further: nearly all actives have a fitted effect of over 40% in size)
Summary of the method: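 PGC/ERR cells were seeded at 2,000 cells/well and left 6 hours at 37 C/5% CO2 before pin-tool addition of compounds in DMSO. After 17.5 hours at 37 C, CellTiter-Fluor was added and fluorescence read 30 minutes later.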

[9] = molecular target: Thyrotropin receptor (Homo sapiens) (UniProt P16473); assay: qHTS assay to identify small molecule agonists of the thyroid stimulating hormone receptor (TSHR) signaling pathway (AID 1224843; calls by dose curve; further: nearly all actives have a fitted effect of over 45% in size)
Summary of the method: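 TSHR-expressing HEK293 cells (800 per well) were exposed to compounds for 30 min at room temperature. cAMP was then detected by HTRF competition with cAMP-d2 and anti-cAMP cryptate, read after 1 h at room temperature. Fifteen concentrations, triplicate.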

[10] = qHTS assay to identify small molecule agonists of the hypoxia (HIF-1) signaling pathway - cell viability counter screen (AID 1224844; calls by dose curve; further: nearly all actives have a fitted effect of over 50% in size)
Summary of the method: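 HRE-bla ME-180 cells in medium with 0.5% dialyzed FBS were preincubated 5 hrs at 37C, exposed to compounds for 17 hrs, then viability was read as CellTiter-Glo luminescence after 30 min at room temperature, in the reporter wells.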

[11] = qHTS assay to identify small molecule agonists of H2AX (AID 1224845; active means well fitted activation curve with a large enough effect in the signal ratio in the repeat runs, not every such curve was filed as active; the % refers to the signal ratio)
Summary of the method: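 Wild-type CHO-K1 cells plated overnight, then exposed 3 hr at 37C to compounds at 15 concentrations (0.76% DMSO). Lysed, then HTRF anti-pH2AX(S139)-cryptate/anti-H2AX-d2 detection after 24 hr at room temperature; emissions 665 and 620 nm.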

[12] = qHTS assay to identify small molecule agonists of the hypoxia (HIF-1) signaling pathway (AID 1224846; active means well fitted activation curve with a large enough effect in the signal ratio in the repeat runs, not every such curve was filed as active; the % refers to the signal ratio)
Summary of the method: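 HRE-bla ME-180 cells (beta-lactamase reporter under hypoxia response element) were plated at 2,000 cells/well in medium with 0.5% dialyzed FBS, rested 5 hrs, then given compounds in DMSO for 17 hrs at 37C, 5% CO2. Reporter induction was read with CCF4-AM FRET substrate.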

[13] = qHTS assay to identify small molecule agonists of H2AX - cell viability counter screen (AID 1224847; calls by dose curve; further: top concentration of the series differs between compounds; nearly all actives have a fitted effect of over 30% in size)
Summary of the method: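 Wild-type CHO-K1 cells (10% FBS medium) were plated overnight at 37C, exposed to compounds at 15 concentrations for 3 hr at 37C (0.76% DMSO final), and viability was read as CellTiter-Glo luminescence after 30 min at room temperature.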

[14] = qHTS RealTime-Glo MT Cell Viability Assay in HepG2 cells - 24 hour (AID 1224867); further: nearly all actives have a fitted effect of over 50% in size
Summary of the method: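 Viability was tracked continuously by NanoLuc luminescence from prosubstrate reduced by living HepG2 cells, at successive time points over 40 h of compound exposure. Cells with reagent were preincubated 5 h at 37 °C before compound addition.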

[15] = molecular target: Nuclear receptor subfamily 1 group I member 3 (Homo sapiens) (UniProt Q14994); assay: qHTS assay to identify small molecule antagonists of the constitutive androstane receptor (CAR) signaling pathway (AID 1224838); further: nearly all actives have a fitted effect of over 40% in size
Summary of the method: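 HepG2 cells stably co-transfected with hCAR and a CYP2B6-2.2kb luciferase reporter were seeded 4 h before compound addition at 15 concentrations. Cells were stimulated with 50 nM CITCO (final) for 24 h at 37 C; luciferase luminescence was then read.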

[16] = qHTS assay to identify small molecule antagonists of the estrogen related receptor signaling pathway with the pleiotropic PPARgamma coactivator (PGC) from Tox21 10K library (AID 1224841; call rule not given here; further: actives are mostly falling curves and most rising ones were filed inactive; nearly all actives have a fitted effect of over 50% in size)
Summary of the method: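 PGC/ERR reporter cells were seeded at 2,000 cells/well and held 6 hours at 37 C/5% CO2 before pin-tool addition of compounds in DMSO. After 18 hours at 37 C, One-Glo was added and luminescence read after 30 minutes at room temperature.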

[17] = qHTS assay to identify small molecule agonists of the estrogen related receptor signaling pathway with the pleiotropic PPARgamma coactivator (PGC) from Tox21 10K library (AID 1224842); further: nearly all actives have a fitted effect of over 15% in size
Summary of the method: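 PGC/ERR reporter cells (NTP line) were seeded 2,000 per well, rested 6 h at 37 C/5% CO2, then pin-dosed with compounds in DMSO for 18 h at 37 C; luciferase read by One-Glo luminescence after 30 min at room temperature.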

[18] = qHTS assay to identify small molecule antagonists of the estrogen related receptor (ERR) signaling pathway from Tox21 library (AID 1224848); further: nearly all actives have a fitted effect of over 50% in size
Summary of the method: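 Cells: ERR line, 2,000/well; 6 h preincubation 37 C/5% CO2. Cpd in DMSO via pin tool; 18 h, 37 C. ONE-Glo, 30 min RT, luminescence.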

[19] = qHTS assay to identify small molecule agonists of the estrogen related receptor (ERR) signaling pathway from Tox21 library (AID 1224849; calls by dose curve; further: nearly all actives have a fitted effect of over 15% in size); conditions: ERR reporter cell line, ONE-Glo luciferase, 18 h; at 92.4 µM (top of the series) unless noted
Summary of the method: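 ERR reporter cell line (NTP) seeded, rested 6 h at 37 C/5% CO2, then pinned with Tox21 compounds in DMSO. After 18 h at 37 C, ONE-Glo luciferase luminescence was read following 30 min at room temperature.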

[20] = qHTS assay to identify small molecule antagonists of the constitutive androstane receptor (CAR) signaling pathway - cell viability counter screen (AID 1224837); further: nearly all actives have a fitted effect of over 45% in size
Summary of the method: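 HepG2 cells stably expressing hCAR and a CYP2B6-2.2kb reporter were plated and pre-incubated 4 hr at 37 C/5% CO2, then given compounds at 15 concentrations plus 50 nM CITCO (final). After 23 hr, viability was read by CellTiter-Fluor fluorescence.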
On the % scale 0 is the no-effect control and ±100 the full control effect.

Chain of Luciferin 4-monooxygenase (Photinus pyralis) (P08659 whole entry, looked up): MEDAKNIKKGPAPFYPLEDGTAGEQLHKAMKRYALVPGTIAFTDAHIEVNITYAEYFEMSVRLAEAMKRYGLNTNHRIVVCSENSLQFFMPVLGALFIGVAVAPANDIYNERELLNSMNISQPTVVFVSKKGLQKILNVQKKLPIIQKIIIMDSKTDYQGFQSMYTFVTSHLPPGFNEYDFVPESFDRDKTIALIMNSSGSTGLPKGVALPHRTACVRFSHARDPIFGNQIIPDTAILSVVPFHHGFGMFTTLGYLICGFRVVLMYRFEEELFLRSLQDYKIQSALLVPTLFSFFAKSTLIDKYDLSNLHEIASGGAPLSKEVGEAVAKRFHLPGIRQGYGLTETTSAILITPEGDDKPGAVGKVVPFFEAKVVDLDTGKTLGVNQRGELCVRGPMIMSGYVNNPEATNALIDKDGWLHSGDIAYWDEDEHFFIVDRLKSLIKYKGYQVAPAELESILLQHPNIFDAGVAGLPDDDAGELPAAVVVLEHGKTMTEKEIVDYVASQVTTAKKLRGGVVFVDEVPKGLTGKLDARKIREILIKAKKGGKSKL
Chain of Nuclear receptor subfamily 1 group I member 3 (Homo sapiens) (Q14994 whole entry, looked up): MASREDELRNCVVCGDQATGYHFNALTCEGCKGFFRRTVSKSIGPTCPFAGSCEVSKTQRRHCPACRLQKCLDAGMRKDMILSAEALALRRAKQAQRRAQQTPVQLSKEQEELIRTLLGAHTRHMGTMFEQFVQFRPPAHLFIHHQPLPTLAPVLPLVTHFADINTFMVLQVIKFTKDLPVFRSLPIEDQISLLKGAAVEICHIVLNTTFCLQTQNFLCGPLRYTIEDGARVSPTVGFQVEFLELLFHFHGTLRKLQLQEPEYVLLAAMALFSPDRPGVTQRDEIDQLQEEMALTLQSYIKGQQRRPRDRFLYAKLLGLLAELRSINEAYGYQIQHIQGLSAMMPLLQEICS
Chain of Thyrotropin receptor (Homo sapiens) (P16473 whole entry, looked up): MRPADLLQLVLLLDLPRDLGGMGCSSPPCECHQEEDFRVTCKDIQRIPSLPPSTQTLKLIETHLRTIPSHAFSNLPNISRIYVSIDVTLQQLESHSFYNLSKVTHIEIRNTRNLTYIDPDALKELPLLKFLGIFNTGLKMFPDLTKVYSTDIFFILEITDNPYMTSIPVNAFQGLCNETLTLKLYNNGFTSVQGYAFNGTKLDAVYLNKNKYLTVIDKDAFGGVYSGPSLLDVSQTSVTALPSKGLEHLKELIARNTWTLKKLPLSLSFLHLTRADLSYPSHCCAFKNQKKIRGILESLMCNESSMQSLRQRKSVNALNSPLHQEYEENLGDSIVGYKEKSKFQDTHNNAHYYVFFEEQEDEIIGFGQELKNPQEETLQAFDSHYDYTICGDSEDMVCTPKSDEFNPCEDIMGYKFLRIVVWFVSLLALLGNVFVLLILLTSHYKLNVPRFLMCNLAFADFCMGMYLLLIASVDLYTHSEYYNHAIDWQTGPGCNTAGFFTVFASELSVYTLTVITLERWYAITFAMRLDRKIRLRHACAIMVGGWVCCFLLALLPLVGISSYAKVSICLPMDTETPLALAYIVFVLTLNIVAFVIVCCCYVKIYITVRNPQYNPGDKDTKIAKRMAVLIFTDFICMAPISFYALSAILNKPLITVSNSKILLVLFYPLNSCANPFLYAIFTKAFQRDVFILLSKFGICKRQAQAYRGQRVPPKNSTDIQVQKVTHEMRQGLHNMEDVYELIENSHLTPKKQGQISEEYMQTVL

CC(C)(C)C(=O)NCCCC(=O)O
inactive: outcome [1] | outcome [2] | Potency [3] | outcome [4] | Potency [5] | outcome [6] | Potency [7] | outcome [8] | Potency [9] | outcome [10] | outcome [11] | outcome [12] | outcome [13] | outcome [14]

CCOC(=O)CC(C(C)=O)C(C)=O
inactive: outcome [1] | outcome [2] | Potency [3] | outcome [4] | Potency [5] | outcome [6] | outcome [15] | Potency [7] | outcome [8] | Potency [9] | outcome [10] | outcome [11] | outcome [12] | outcome [14]

Cc1ccc(N)nc1
inactive: outcome [1] | outcome [2] | Potency [3] | outcome [4] | Potency [5] | outcome [6] | outcome [8] | Potency [16] | Potency [17] | Potency [9] | outcome [10] | outcome [11] | outcome [12] | outcome [13] | outcome [18] | activity change, positive = activation [19] 3.66% | outcome [14]

COc1ccc(Cl)cc1C
inactive: outcome [1] | outcome [2] | Potency [3] | outcome [4] | Potency [5] | outcome [6] | outcome [8] | Potency [16] | Potency [17] | outcome [10] | outcome [11] | outcome [12] | outcome [13] | outcome [18] | activity change, positive = activation [19] 7.2% | outcome [14]

CCCCCCCOC(C)=O
inactive: outcome [1] | outcome [2] | Potency [3] | outcome [4] | Potency [5] | outcome [6] | outcome [20] | outcome [8] | Potency [9] | outcome [11] | outcome [12] | outcome [13] | outcome [14]

COC(=O)c1ccc(C(=O)O)cc1
inactive: outcome [1] | outcome [2] | Potency [3] | outcome [4] | Potency [5] | outcome [6] | outcome [20] | outcome [8] | Potency [9] | outcome [11] | outcome [13] | outcome [14]

O=C(CCBr)N1CCN(C(=O)CCBr)CC1
inactive: outcome [1] | outcome [2] | Potency [3] | outcome [4] | Potency [5] | outcome [6] | outcome [20] | outcome [8] | Potency [9] | outcome [10] | outcome [11] | outcome [13] | outcome [14]

Cc1cc(C)c(C)c(C)c1
inactive: outcome [1] | outcome [2] | Potency [3] | outcome [4] | Potency [5] | outcome [6] | outcome [15] | Potency [7] | outcome [8] | Potency [16] | Potency [17] | outcome [10] | outcome [11] | outcome [12] | outcome [13] | outcome [18] | activity change, positive = activation [19] 5.28% | outcome [14]

CCCCN1C(=O)c2ccccc2C1=O
inactive: outcome [1] | outcome [2] | Potency [3] | outcome [4] | Potency [5] | outcome [6] | outcome [15] | Potency [7] | outcome [8] | Potency [16] | Potency [17] | Potency [9] | outcome [10] | outcome [11] | outcome [12] | outcome [18] | activity change, positive = activation [19] 6.09% | outcome [14]

NS(=O)(=O)c1cc2c(cc1C(F)(F)F)NCNS2(=O)=O
inactive: outcome [1] | outcome [2] | Potency [3] | outcome [4] | Potency [5] | outcome [6] | outcome [20] | outcome [8] | Potency [9] | outcome [11] | outcome [13] | outcome [14]

CCCCCCCCCCCBr
inactive: outcome [1] | outcome [2] | Potency [3] | outcome [4] | Potency [5] | outcome [6] | outcome [15] | Potency [7] | outcome [8] | outcome [10] | outcome [11] | outcome [12] | outcome [13] | outcome [14]

C[C@@H]1NC(=O)[C@@H](N)CNC(=O)[C@H](C2CCNC(N)=N2)NC(=O)/C(=C/NC(N)=O)NC(=O)[C@H](CNC(=O)C[C@@H](N)CCCN)NC1=O (stereo partly drawn)
inactive: activity change, negative = cytotoxicity [1] 5.1% [at 0.349 µM] | activity, negative = inhibition [2] 21% [at 0.349 µM] | activation [3] 0.189% [at 0.756 µM] | viability change, negative = cytotoxic [4] -0.374% [at 0.349 µM] | activity change, negative = inhibition [5] -1.34% [at 0.435 µM] | viability change, negative = cytotoxic [6] -0.0447% [at 0.349 µM] | activation [7] 4.38% [at 0.349 µM] | viability change, negative = cytotoxic [8] 10.7% [at 0.349 µM] | activation [9] -10.7% [at 0.349 µM] | activity change, negative = cytotoxicity [10] 3.53% [at 0.29 µM] | activation (H2AX phosphorylation) [11] -2.47% [at 0.582 µM] | activation [12] -0.509% [at 0.291 µM] | activity change, negative = cytotoxicity [13] 1.7% [at 0.582 µM] | activity change, negative = cytotoxicity [14] 4.49% [at 0.29 µM]

CCOC(=O)CN1CCCC1=O
inactive: outcome [1] | outcome [2] | Potency [3] | outcome [4] | Potency [5] | outcome [6] | outcome [15] | Potency [7] | outcome [8] | outcome [10] | outcome [11] | outcome [13] | outcome [14]

C=C(C)C(=O)OCCCC
inactive: outcome [1] | outcome [2] | Potency [3] | outcome [4] | Potency [5] | outcome [6] | outcome [8] | Potency [9] | outcome [10] | outcome [11] | outcome [12] | outcome [13] | outcome [14]

COc1cnc(NS(=O)(=O)c2ccc(N)cc2)nc1
inactive: outcome [1] | outcome [2] | Potency [3] | outcome [4] | Potency [5] | outcome [6] | Potency [7] | outcome [8] | Potency [16] | Potency [17] | Potency [9] | outcome [11] | outcome [12] | outcome [13] | outcome [18] | activity change, positive = activation [19] 4.16% [at 42.5 µM] | outcome [14]
